p53ts 32C kill – p53ts cell cytotoxicity, permissive temperature; H1299-p53A138V at 32C, ATP luminescence viability, 24 h; 130,000 tested, 0.93% active; Potency, µM (titrated, usually from 46.1 µM), for inactives: top-dose activity change, negative = cytotoxicity, hits mostly cytotoxic;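 also: potency is read from the fitted curve at half-maximal effect; 0% = DMSO and -100% = full killing by reference compound; nearly all actives have a fitted effect of over 55% in size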
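Cells: H1299 p53ts (A138V), 600/well, pre-incubated 16–30 h at 37C. Cpd up to 46 uM, 24 h, 32C. Readout: ATPlite luminescence, 20 min RT. Normalization: DMSO vs tamoxifen 100 uM. AC50 by Hill equation.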
IMPase cell inh – cell-permeable inhibitors of inositol monophosphatase (IMPase). P97697. CHO-M1 cells, IP1 accumulation, HTRF TR-FRET ratio. inhibition (IP1 accumulation), % at 46.1 µM. 120,000 tested, under 10 active; active = well fitted curve in the direction sought with a large enough effect in the signal ratio, not every such curve was filed as active; inconclusive = small, poorly fitted or top-dose-only effect, or a change in a side signal; inactive = no such curve, though single readings can be large or run the other way; the % refers to the signal ratio;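 also: cells stimulated with carbachol in lithium chloride buffer; plate controls were DMSO basal wells for no effect and reference inhibitor wells for full effect; higher means more IMPase inhibition seen as more IP1 and lower FRET ratio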
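Measured: the HTRF emission ratio (665/620 nm) plus the 620 nm donor channel, each fitted to the Hill equation to give AC50. Cells were CHO-M1 given compounds up to 46 uM and a 30 min carbachol stimulation at 37C.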
Luciferase inh – inhibitors of firefly luciferase; P08659; purified firefly luciferase, luminescence, 8 min; Potency, µM (doses to about 57.1 µM), for the others: top-dose activity change, negative = inhibition, usual class: inhibitors; 72,000 tested, 2.2% active; also: potency is read from the fitted curve at half-maximal effect; % is scaled to controls: 0 for no effect and ±100 for the full control effect; nearly all actives have a fitted effect of over 40% in size
Target sequence (P08659 whole entry, looked up): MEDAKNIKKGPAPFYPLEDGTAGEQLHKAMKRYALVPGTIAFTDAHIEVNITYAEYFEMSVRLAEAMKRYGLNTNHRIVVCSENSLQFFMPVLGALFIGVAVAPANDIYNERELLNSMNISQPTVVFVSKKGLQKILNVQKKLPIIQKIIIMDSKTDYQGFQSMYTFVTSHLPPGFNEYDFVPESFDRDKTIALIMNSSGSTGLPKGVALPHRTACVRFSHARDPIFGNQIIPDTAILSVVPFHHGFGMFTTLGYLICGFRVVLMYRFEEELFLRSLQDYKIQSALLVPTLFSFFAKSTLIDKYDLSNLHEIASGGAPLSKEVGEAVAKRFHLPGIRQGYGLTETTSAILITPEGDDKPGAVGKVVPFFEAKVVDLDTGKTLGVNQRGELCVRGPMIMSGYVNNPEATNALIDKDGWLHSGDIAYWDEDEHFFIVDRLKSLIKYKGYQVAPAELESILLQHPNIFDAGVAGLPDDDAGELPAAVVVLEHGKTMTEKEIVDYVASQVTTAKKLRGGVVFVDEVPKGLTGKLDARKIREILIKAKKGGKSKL
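Here, luciferase activity is measured as luminescence following an 8 min room-temperature reaction at 10 uM ATP, pH 7.2. Every library sample is titrated.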
p53ts 39C tox – cytotoxicity in p53ts cells at nonpermissive temperature. H1299-p53A138V viability at 39C, ATP luminescence, 24 h. Potency, µM (top dose mostly 46.1 µM), inactives show at the highest dose activity change, negative = cell killing, most hits filed as cytotoxic. 130,000 tested, 1.5% active; also: potency is read from the fitted curve at half-maximal effect; % is scaled to controls: 0 for no effect and ±100 for the full control effect; nearly all actives have a fitted effect of over 55% in size
Peg3 imprint – genomic imprint erasure induction. mouse ES Peg3-LacZ reporter, beta-gal luminescence, 40 h. Potency, µM (titrated, usually from 60.7 µM), without a hit: top-dose activity change, positive = activation, hits mostly activators. 110,000 tested, 0.02% active; also: potency is read from the fitted curve at half-maximal effect
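Readout: BetaGlo luminescence (5 min, room temp) for LacZ from the normally silent maternal Peg3 allele in female Peg3LacZ-Neo ES cells. Cells 300/well, 40 h, 37C, 5% CO2. Data normalized per plate to negative controls.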
IkB sig inh – inhibitors of IkB signaling in ABC-DLBCL cells; ABC-DLBCL IkBa-CBG/CBR dual luciferase ratio, 4 h; response scale: scaled: untreated 0%, proteasome inhibitor 100%; Potency, µM (titrated, usually from 57.1 µM), inactives show at the highest dose IkBa stabilization activation; 110,000 tested, 0.04% active; active = well fitted curve in the direction sought with a large enough effect in the signal ratio, not every such curve was filed as active; inconclusive = small, poorly fitted or top-dose-only effect, or a change in a side signal; the % refers to the signal ratio;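 also: potency is read from the fitted curve at half-maximal effect; the direction sought is a rising ratio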
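Curves were fitted separately to fusion (green), unfused (red) and ratio luminescence, then classed by r2, magnitude and activity. Cells: OCI-Ly3, 4 h compound plus doxycycline at 37C; 10 uM MG-132 defined full response.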
Numbers without * were called inactive; ! = not confirmed by another sample; [ ] = another dose, or the depositor's remark. The entries come from a sample that favours hits as a whole. Unless noted, calls follow the shape of the dose curve; as a rule, active = well fitted curve in the direction sought with a large enough effect; inconclusive = small, poorly fitted or top-dose-only effect, or another doubt; inactive = no such curve, though single readings can be large; an effect the other way counts as inactive or inconclusive.

For O=c1cc(-c2ccccc2)[nH]c2nc3ccccc3n12 the results were p53ts 32C kill 2µM*, IMPase cell inh -11, Luciferase inh 2.5µM*, p53ts 39C tox 2µM*, Peg3 imprint -92% and IkB sig inh inconclusive.
For Cc1ccc2cccnc2c1 the results were p53ts 32C kill -18%[1.84 µM], p53ts 39C tox 6%, Peg3 imprint 3% and IkB sig inh 2%.
Screening O=C(COc1ccc(Cl)cc1)Nc1ccc2nc(SCC(=O)N3CCOCC3)sc2c1 returned p53ts 32C kill -20%, p53ts 39C tox 4%, Peg3 imprint -13%[10.9 µM] and IkB sig inh inconclusive.
Screening O[C@@H](c1cc(C(F)(F)F)nc2c(Cl)cc(Cl)cc12)[C@@H]1CCCCN1 returned p53ts 32C kill 17%[9.22 µM], Luciferase inh 2%[11.4 µM], p53ts 39C tox 3%[9.22 µM] and IkB sig inh 0%[11.4 µM].
Screening CCN(CC)c1ccc2c(C)cc(=O)oc2c1 returned p53ts 32C kill -2%[1.84 µM], p53ts 39C tox -6%, Peg3 imprint -5% and IkB sig inh -3%.
`CC(=O)c1cccc(NC(=O)c2onc(C)c2Cl)c1` gave IMPase cell inh 1.
`CCN1CCN(CCC(=O)Nc2ccccc2OC)CC1` gave p53ts 32C kill -6%, IMPase cell inh 4, Luciferase inh 2%, p53ts 39C tox 3%, Peg3 imprint -10% and IkB sig inh 1%.
For CC(=O)Nc1cccc(NC(=O)c2cc3ccccc3o2)c1 the results were p53ts 32C kill 13µM*, IMPase cell inh 5, Luciferase inh 13µM*, p53ts 39C tox 6.3µM*, Peg3 imprint -84% and IkB sig inh inconclusive.
For Cc1ccc(C2CC(=O)Oc3ccc(O)cc32)cc1 (stereo unspecified) the results were Peg3 imprint -3%[97.3 µM].
Screening O=C(Nc1nc2c(F)cc(F)cc2s1)c1ccc2c(c1)OCCO2 returned p53ts 32C kill inconclusive, p53ts 39C tox inconclusive, Peg3 imprint -40%[10.9 µM] and IkB sig inh 2%.
N=c1n(CCO)c2ccccc2n1CCOc1ccc(Cl)cc1Cl was read as p53ts 32C kill inconclusive, IMPase cell inh 6, Luciferase inh 0%, p53ts 39C tox 13µM*, Peg3 imprint -33% and IkB sig inh inconclusive.
For O=C(Nc1cccc(Cl)c1)N1CC2CCCN2c2ccccc21 (stereo unspecified) the results were p53ts 32C kill 0%, p53ts 39C tox 10µM*, Peg3 imprint 6%[10.9 µM] and IkB sig inh 2%.
Screening CN(Cc1ccccc1)Cc1c(O)ccc2c(=O)c(-c3ccccc3)c(C(F)(F)F)oc12 returned p53ts 32C kill 2%, IMPase cell inh 11, p53ts 39C tox 14%, Peg3 imprint 22%[10.9 µM] and IkB sig inh inconclusive.
Screening COC(=O)C1=C2N(Cc3ccccc3)C(C)=C(C(=O)OC)C(c3ccccc3)N2C(=O)[C@](O)(C(=O)OC)C1 (stereo partly specified) returned p53ts 32C kill 0%[9.22 µM] and p53ts 39C tox -3%[9.22 µM].
CCc1ccc(C(=O)COC(=O)CNC(=O)c2ccco2)cc1 was read as p53ts 32C kill -8%, IMPase cell inh 8, Luciferase inh -6%, p53ts 39C tox -3%, Peg3 imprint -6% and IkB sig inh 1%.
Screening COCCNC(=O)c1cc(-c2ccc3c(c2)OCO3)on1 returned p53ts 32C kill inconclusive, IMPase cell inh 6, Luciferase inh 13µM*, p53ts 39C tox inconclusive, Peg3 imprint -78% and IkB sig inh 2%.
COc1ccc(Nc2nc(N)nc(N)c2S(=O)(=O)c2ccccc2)cc1 was read as p53ts 32C kill 10%, p53ts 39C tox 26%, Peg3 imprint -14%[10.9 µM] and IkB sig inh -1%.
CN(C(=O)c1ccco1)c1nnc(C23CC4CC(CC(C4)C2)C3)s1 was read as p53ts 32C kill inconclusive, IMPase cell inh 15, Luciferase inh 20µM*, p53ts 39C tox inconclusive, Peg3 imprint -14% and IkB sig inh 0%.
For CC(C)(C)n1ncc2c(=O)n(CC(=O)NCc3ccccc3)cnc21 the results were p53ts 32C kill -25%, IMPase cell inh inconclusive, Luciferase inh 20µM*, p53ts 39C tox inconclusive, Peg3 imprint inconclusive and IkB sig inh 3%.
Screening O=C(Nc1cccc(-c2nc3cccnc3s2)c1)c1ccco1 returned p53ts 32C kill -29%, IMPase cell inh 2, Luciferase inh 20µM*, p53ts 39C tox -15%, Peg3 imprint -10% and IkB sig inh inconclusive.
`Cc1ccc(OCC(O)Cn2c(=N)n(CCN3CCCCC3)c3ccccc32)cc1` (stereo unspecified) gave p53ts 32C kill -12%, IMPase cell inh 8, Luciferase inh 3%, p53ts 39C tox 13µM*, Peg3 imprint -23% and IkB sig inh inconclusive.
`Cc1ccc(/C=C/C(=O)Nc2cccc3ncccc23)o1` gave IMPase cell inh 0.
For O=C(COC(=O)c1ccco1)Nc1ccc2c(c1)OCCO2 the results were p53ts 32C kill 3%, IMPase cell inh -1, Luciferase inh 10µM*, p53ts 39C tox -2%, Peg3 imprint -2% and IkB sig inh 0%.
For CCOC(=O)c1sc(-c2ccc(OC)cc2)cc1N the results were p53ts 32C kill -24%, IMPase cell inh 1, Luciferase inh 13µM*, p53ts 39C tox inconclusive, Peg3 imprint -31% and IkB sig inh 0%.
COc1ccc(CCN2CCC(Nc3nc4ccccc4n3Cc3ccc(F)cc3)CC2)cc1 was read as p53ts 32C kill -15%, IMPase cell inh 14[20.6 µM], Luciferase inh 2%[25.5 µM], p53ts 39C tox 13µM*!, Peg3 imprint -42% and IkB sig inh 5%[25.6 µM].
For CN(C)CC/C=C1\c2ccccc2COc2ccccc21 the results were p53ts 32C kill -4%, IMPase cell inh 19, Luciferase inh 1%, p53ts 39C tox -21%, Peg3 imprint -27% and IkB sig inh 1%.
Screening COc1ccc(OCc2ccc(C(=O)N3CCOCC3)cc2)cc1 returned p53ts 32C kill -19%, IMPase cell inh 8 and p53ts 39C tox 9%.
For COc1ccc2oc(C(=O)C3CC3)c(N)c2c1 the results were p53ts 32C kill -19%, IMPase cell inh 5, Luciferase inh 25µM*, p53ts 39C tox -17%, Peg3 imprint -34% and IkB sig inh -2%.
`CNC1=C(Cl)C(=O)c2ccncc2C1=O` gave p53ts 32C kill 1.6µM*, p53ts 39C tox 4µM* and Peg3 imprint -80%.
For COc1ccc(-c2noc(-c3cccc(Cl)c3)n2)cc1OC the results were p53ts 32C kill 2%, Luciferase inh 1%, p53ts 39C tox 2%, Peg3 imprint -2% and IkB sig inh 0%.

Bioassay records from PubChem BioAssay.
